# Measured values taken from PubChem BioAssay.
# Activity calls are given as the source filed them.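 Rule for the calls, unless noted: active = inhibition at or above 50% at 10 µM; inactive = inhibition below 50%.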
# Tests used:
# [1] = inhibitors of TNFa-induced NFkB p65 translocation, primary screen, imaging, HUVEC, MLSMR starter and 10KST1 sets (AID 438;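 active = inhibition above 20% together with a positive visual image hit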;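 note: compound added about 3h40 before a 20 min TNFalpha stimulation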;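 for inhibition: signal is the nuclear over cytoplasmic p65 intensity ratio per well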); details: HUVEC TNFa-induced p65 nuclear translocation; cell count: measured here: nuclei count (cytotoxicity indicator), at 2.08 µM; inhibition: at 2 µM, stronger effect = higher value, 0% TNFa-plus-vehicle, 100% no-TNFa wells
# [2] = inhibitors of mutant huntingtin aggregation, primary screen, imaging, exon1htt(103Q)mCFP cells, high-content imaging (AID 483;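 active = visual image review flags a hit and inhibition of aggregation exceeds 20%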;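 note: compound exposure lasted 3 days before fixation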;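 for nuclei count: percent of the per-plate median nuclei count of sample wells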); details: exon1htt(103Q)mCFP cell line, aggregate imaging, at 2 µM; inhibition of aggregation: stronger effect = higher value; nuclei count: measured here: cell count, toxicity
# [3] = inhibitors of E-selectin induction by TNFa, primary screen, imaging, HUVEC, immunofluorescence, MLSMR starter and 10KST1 sets (AID 487;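 active = visually confirmed hit in the image check and inhibition above 20%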;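 for inhibition: signal is fraction of cell area covered by stained E-selectin grains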;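 for nuclei count: 100% = median nuclei count of all wells on the same plate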); details: HUVEC TNFalpha-induced E-selectin immunofluorescence imaging, at 2 µM; inhibition: stronger effect = higher value; nuclei count: measured here: cell number, toxicity
# [4] = biological target: Voltage-gated potassium channel subunit beta-2 (Rattus norvegicus) (UniProt P62483); experiment: KvBeta enzyme negative modulators, primary screen, biochemical, NADPH fluorescence (AID 622;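 active = fluorescence slope higher than the sample average by over 3 SD, cut at about -0.22 in these data, passing the limit was not always enough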;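 note: slope of raw intensity against log time taken from 70 to 1610 s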); details: recombinant KvBeta, 4-cyanobenzaldehyde reduction, at 10 µM, stronger effect = higher value
# [5] = biological target: Voltage-gated potassium channel subunit beta-2 (Rattus norvegicus) (UniProt P62483); experiment: KvBeta positive modulators, primary screen, biochemical, NADPH fluorescence (AID 623;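 active = NADPH fluorescence slope more negative than the mean of all samples by about 3 SD, 99.7% confidence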;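 note: fluorescence intensity change per second fitted from 20 to 320 s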); details: Recombinant KvBeta, NADPH fluorescence decrease slope, 10 min; at 10 µM; stronger effect = lower value
# [6] = biological target: Alpha-2C adrenergic receptor (Homo sapiens) (UniProt P18825); experiment: modulators of alpha2C/GIRK thallium flux, primary screen, cell-based, HEK293 alpha2C/GIRK1/2 (AID 624;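 active = fluorescence slope after compound addition differing from the mean of all screened samples at 99.7% confidence, in either direction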;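 note: slope of fluorescence ratio to pre-addition baseline per second over 15 to 24 s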); details: thallium flux BTC fluorescence, at 10 µM, actives lie on both sides
# [7] = inhibitors of Sendai virus-induced IRF3 signaling, primary screen, TLR/RLR signaling modifier project, cell-based, Sendai virus stimulus, luciferase, 10K MLSCN set (AID 602276); details: HEK293 RL24 IRF3 luciferase reporter, at 10 µM, stronger effect = higher value;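 note: firefly luciferase from ISG56 promoter only with Renilla not read in this screen; 0% = Sendai virus plus DMSO and 100% = medium plus DMSO without virus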
# [8] = inhibitors of poly I:C-induced TLR3 signaling, primary screen, cell-based, poly I:C stimulus, luciferase, 10K MLSCN set (AID 602277;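 active = inhibition of the reporter signal at or above 50%; inactive = inhibition below 50%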); details: HEK293-TLR3 RL24 IRF3 luciferase reporter, at 10 µM, stronger effect = higher value
# Chain of Alpha-2C adrenergic receptor (Homo sapiens) (P18825 whole entry, looked up): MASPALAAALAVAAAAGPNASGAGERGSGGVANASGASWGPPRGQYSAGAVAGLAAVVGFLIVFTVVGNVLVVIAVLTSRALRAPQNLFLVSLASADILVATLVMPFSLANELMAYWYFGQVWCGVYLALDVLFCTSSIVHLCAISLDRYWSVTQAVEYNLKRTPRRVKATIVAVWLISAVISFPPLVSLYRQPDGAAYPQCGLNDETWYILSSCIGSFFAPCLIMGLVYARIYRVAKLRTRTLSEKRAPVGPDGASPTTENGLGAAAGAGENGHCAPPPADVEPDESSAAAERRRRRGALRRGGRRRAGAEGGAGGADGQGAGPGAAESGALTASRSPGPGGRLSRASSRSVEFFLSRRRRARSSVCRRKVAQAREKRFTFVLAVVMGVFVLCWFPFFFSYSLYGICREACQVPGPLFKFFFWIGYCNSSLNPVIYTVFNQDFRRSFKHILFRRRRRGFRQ
# Chain of Voltage-gated potassium channel subunit beta-2 (Rattus norvegicus) (P62483 whole entry, looked up): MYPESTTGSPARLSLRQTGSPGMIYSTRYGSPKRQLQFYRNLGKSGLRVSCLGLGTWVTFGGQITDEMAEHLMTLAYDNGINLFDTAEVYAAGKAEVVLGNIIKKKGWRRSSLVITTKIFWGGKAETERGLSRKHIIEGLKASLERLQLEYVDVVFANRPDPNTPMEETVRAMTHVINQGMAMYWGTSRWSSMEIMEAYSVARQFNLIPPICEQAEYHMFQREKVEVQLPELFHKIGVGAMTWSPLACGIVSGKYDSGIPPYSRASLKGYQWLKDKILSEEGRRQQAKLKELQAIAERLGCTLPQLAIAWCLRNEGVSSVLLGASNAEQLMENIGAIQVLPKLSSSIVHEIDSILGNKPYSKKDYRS
Structure (SMILES),cell count [1],inhibition [1],inhibition of aggregation [2],nuclei count [2],inhibition [3],nuclei count [3],fluorescence slope [4],NADPH fluorescence slope [5],slope [6],inhibition [7],inhibition [8]
c1ccc(CSc2nnc(-c3cccs3)n2Cc2ccco2)cc1,601,-13.3% (inactive),-3.7% (inactive),102%,51.5% (inactive),102%,-0.488 (inactive),3.8e-06 (inactive),0.00593 (inactive),-8.26% (inactive),-9.64% (inactive)
NC(=O)c1ccccc1NC(=O)CN1CCOCC1,658,-24.7% (inactive),-45.9% (inactive),124%,-46.9% (inactive),105%,-0.492 (inactive),-3.8e-05 (inactive),0.00501 (inactive),21.2% (inactive),20.7% (inactive)
CCn1c(C(=O)N2CCCC(C(=O)NCCCc3ccccc3)C2)cc2sccc21 (stereo not drawn),618,-12% (inactive),40.9% (active),123%,-19.4% (inactive),104%,-0.583 (inactive),-1.2e-05 (inactive),0.00576 (inactive),-0.231% (inactive),-1.26% (inactive)
COc1ccc(C2=NOC(C(=O)Nc3cc(Br)ccc3O)C2)cc1OC (stereo not drawn),672,-12.2% (inactive),-2.8% (inactive),102%,-73.1% (inactive),106%,-0.459 (inactive),-3.2e-05 (inactive),0.00665 (inactive),9.82% (inactive),34.8% (inactive)
CC1CCCC(C)N1C(=O)COC(=O)c1ccc[nH]c1=O (stereo not drawn),476,0% (inactive),3.4% (inactive),98.4%,25.2% (inactive),113%,-0.326 (inactive),-7.3e-06 (inactive),0.00649 (inactive),16.7% (inactive),31.4% (inactive)
CCC1CCCCN1C(=O)Cn1c(C(=O)OC)cc2sc(Cl)cc21 (stereo not drawn),505,-11.3% (inactive),-19.4% (inactive),107%,7.9% (inactive),94.4%,-0.388 (inactive),-2e-05 (inactive),0.00448 (inactive),9.78% (inactive),34.6% (inactive)
C=Cn1nc(C)c2ccccc2c1=O,655,-2.6% (inactive),16.4% (inactive),114%,-27.2% (inactive),137%,-0.344 (inactive),-2.7e-05 (inactive),0.00755 (inactive),3.73% (inactive),1.18% (inactive)
CCC(=O)N1CCN=C1SCc1ccc(Cl)cc1,233,-4.9% (inactive),-22.3% (inactive),111%,7.9% (inactive),106%,-0.559 (inactive),5.6e-05 (inactive),0.00598 (inactive),21.3% (inactive),43.1% (inactive)
C=CCn1c2ccccc2c2nnc(SCC(=O)NC(C(=O)OC)C(C)C)nc21 (stereo not drawn),787,-1.4% (inactive),10.3% (inactive),104%,-83.9% (inactive),103%,-0.424 (inactive),-0.000127 (inactive),0.00508 (inactive),14.6% (inactive),27.7% (inactive)
Cc1cc(NS(=O)(=O)Cc2ccccc2)cc(C)c1OCC(=O)N1CCOCC1,323,-3.3% (inactive),-14.1% (inactive),86.8%,-47.7% (inactive),104%,-0.478 (inactive),-4.7e-05 (inactive),0.00653 (inactive),14.5% (inactive),10.6% (inactive)
c1ccc(-c2nnc(-c3ccco3)n2-c2ccccc2)cc1,383,4.1% (inactive),8.4% (inactive),102%,-75.9% (inactive),126%,-0.47 (inactive),-2.4e-05 (inactive),0.00639 (inactive),15.2% (inactive),20.5% (inactive)
CCOC(=O)C1(c2ccccc2)NC(c2ccc(N(C)C)cc2)C2C(=O)N(C)C(=O)C21 (stereo not drawn),450,-4% (inactive),3.8% (inactive),116%,-87.1% (inactive),93.2%,-0.31 (inactive),-6.3e-05 (inactive),0.00476 (inactive),14.4% (inactive),22.7% (inactive)
CC(C)Nc1ncnc2c1cnn2-c1ccccc1,681,-6.7% (inactive),-56.3% (inactive),3.7%,-1.2% (inactive),114%,-0.589 (inactive),-2e-05 (inactive),0.00563 (inactive),-54.7% (inactive),-180% (inactive)
Cc1noc(C(=O)Nc2ccc3c(c2)OCO3)c1Cl,763,0% (inactive),-14.1% (inactive),129%,-40.9% (inactive),108%,-0.419 (inactive),-6.4e-05 (inactive),0.00438 (inactive),-21.3% (inactive),-27.6% (inactive)
CCCCS(=O)(=O)NC1=NCN(C2CCN(Cc3ccccc3)CC2)CN1,378,-2.1% (inactive),17.7% (inactive),97.1%,-23.1% (inactive),113%,-0.572 (inactive),-9.6e-05 (inactive),0.00667 (inactive),4.05% (inactive),18.7% (inactive)
O=C(Cn1cc2c(n1)CCCCC2)N1CCc2ccccc21,708,-3.4% (inactive),18.5% (inactive),103%,-102% (inactive),109%,-0.52 (inactive),-4.3e-05 (inactive),0.00739 (inactive),7.59% (inactive),34.4% (inactive)
O=C(Nc1ccc2nc(-c3cccs3)[nH]c2c1)c1ccco1,334,-0.7% (inactive),23% (inactive),78.8%,-132% (inactive),119%,-0.429 (inactive),-7.7e-05 (inactive),0.00445 (inactive),-35.6% (inactive),-87.4% (inactive)
COc1cccc(-c2noc(C3CCCN(C(=O)Cc4ccccc4)C3)n2)c1 (stereo not drawn),276,-2.8% (inactive),5.5% (inactive),109%,18.4% (inactive),115%,-0.609 (inactive),-8.5e-06 (inactive),0.00584 (inactive),9.8% (inactive),14.1% (inactive)
O=C1c2ccccc2C(Nc2ccc(-c3nc4ccccc4[nH]3)cc2)N1Cc1ccco1 (stereo not drawn),701,-6.8% (inactive),-10.2% (inactive),87.9%,-26.7% (inactive),108%,-0.589 (inactive),-2e-06 (inactive),0.00641 (inactive),-24% (inactive),-47.4% (inactive)
Cc1ccccc1-n1c(Cn2c(=O)sc3ccccc32)nnc1SCC(=O)N1CCCC1,652,8.7% (inactive),13.1% (inactive),112%,-36.1% (inactive),120%,-0.547 (inactive),-3.9e-05 (inactive),0.00766 (inactive),12.7% (inactive),10.7% (inactive)
O=C(OCc1cc2ccccc2[nH]c1=O)c1ccco1,234,5.6% (inactive),1.7% (inactive),87.3%,40.8% (inactive),96.9%,-0.476 (inactive),-6e-05 (inactive),0.0037 (inactive),4.98% (inactive),31.1% (inactive)
Cc1ccn2cc(CCNC(=O)CC(C)(C)C)nc2c1,316,6.4% (inactive),-9.1% (inactive),95.6%,-3.4% (inactive),104%,-0.307 (inactive),-5.9e-05 (inactive),0.00588 (inactive),3.87% (inactive),5.08% (inactive)
COc1ccc(S(=O)(=O)N2CCN(c3ccc(C)cc3C)CC2)cc1OC,772,-0.6% (inactive),-17.1% (inactive),114%,-19.1% (inactive),123%,-0.544 (inactive),-3.9e-05 (inactive),0.0076 (inactive),4.37% (inactive),13.8% (inactive)
CCOc1ccc(OCC)c(NC(=O)CCCN2C(=O)c3cccnc3C2=O)c1,408,5.3% (inactive),15.7% (inactive),93.7%,42.2% (inactive),102%,-0.583 (inactive),-3.8e-05 (inactive),0.00505 (inactive),-17.2% (inactive),-8.59% (inactive)
COc1ccc(OC)c(S(=O)(=O)Nc2ccccc2SC)c1,623,-5% (inactive),20% (inactive),96.7%,20.9% (inactive),85.2%,-0.486 (inactive),-3.4e-05 (inactive),0.00443 (inactive),21% (inactive),24% (inactive)
O=C(Nc1ccc(N2CCCCC2)cc1)c1ccc(F)cc1,420,0.3% (inactive),-17.8% (inactive),111%,-134% (inactive),122%,-0.401 (inactive),-0.000159 (inactive),0.00518 (inactive),-44.9% (inactive),-140% (inactive)
COc1ccc(CNC(=O)c2cc3c(=O)n4ccccc4nc3n(Cc3ccco3)c2=N)cc1,666,-7.8% (inactive),-28.6% (inactive),127%,-30.5% (inactive),113%,-0.597 (inactive),-6e-07 (inactive),0.0063 (inactive),14.5% (inactive),20.4% (inactive)
Cc1nn(C)c(C)c1CN(C)C(=O)c1cc2nc(-c3ccco3)cc(C(F)(F)F)n2n1,419,5.7% (inactive),-21.4% (inactive),128%,-33.1% (inactive),106%,-0.182 (inactive),-2e-05 (inactive),0.00389 (inactive),1.09% (inactive),-8.24% (inactive)
